KDM5B inhibitor – blocks human KDM5B histone demethylase activity; Q9UGL1; KDM5B demethylase, FDH-coupled NADH fluorescence (FDH is formaldehyde dehydrogenase); 220,000 compounds, 2.6% hits; Potency, µM (titrated, usually from 57.7 µM), hits mostly inhibitors; AID 1347165; active = well fitted inhibition curve with a large enough effect; also: nearly all actives have a fitted effect of over 70% in size
Target sequence (Q9UGL1 whole entry, looked up): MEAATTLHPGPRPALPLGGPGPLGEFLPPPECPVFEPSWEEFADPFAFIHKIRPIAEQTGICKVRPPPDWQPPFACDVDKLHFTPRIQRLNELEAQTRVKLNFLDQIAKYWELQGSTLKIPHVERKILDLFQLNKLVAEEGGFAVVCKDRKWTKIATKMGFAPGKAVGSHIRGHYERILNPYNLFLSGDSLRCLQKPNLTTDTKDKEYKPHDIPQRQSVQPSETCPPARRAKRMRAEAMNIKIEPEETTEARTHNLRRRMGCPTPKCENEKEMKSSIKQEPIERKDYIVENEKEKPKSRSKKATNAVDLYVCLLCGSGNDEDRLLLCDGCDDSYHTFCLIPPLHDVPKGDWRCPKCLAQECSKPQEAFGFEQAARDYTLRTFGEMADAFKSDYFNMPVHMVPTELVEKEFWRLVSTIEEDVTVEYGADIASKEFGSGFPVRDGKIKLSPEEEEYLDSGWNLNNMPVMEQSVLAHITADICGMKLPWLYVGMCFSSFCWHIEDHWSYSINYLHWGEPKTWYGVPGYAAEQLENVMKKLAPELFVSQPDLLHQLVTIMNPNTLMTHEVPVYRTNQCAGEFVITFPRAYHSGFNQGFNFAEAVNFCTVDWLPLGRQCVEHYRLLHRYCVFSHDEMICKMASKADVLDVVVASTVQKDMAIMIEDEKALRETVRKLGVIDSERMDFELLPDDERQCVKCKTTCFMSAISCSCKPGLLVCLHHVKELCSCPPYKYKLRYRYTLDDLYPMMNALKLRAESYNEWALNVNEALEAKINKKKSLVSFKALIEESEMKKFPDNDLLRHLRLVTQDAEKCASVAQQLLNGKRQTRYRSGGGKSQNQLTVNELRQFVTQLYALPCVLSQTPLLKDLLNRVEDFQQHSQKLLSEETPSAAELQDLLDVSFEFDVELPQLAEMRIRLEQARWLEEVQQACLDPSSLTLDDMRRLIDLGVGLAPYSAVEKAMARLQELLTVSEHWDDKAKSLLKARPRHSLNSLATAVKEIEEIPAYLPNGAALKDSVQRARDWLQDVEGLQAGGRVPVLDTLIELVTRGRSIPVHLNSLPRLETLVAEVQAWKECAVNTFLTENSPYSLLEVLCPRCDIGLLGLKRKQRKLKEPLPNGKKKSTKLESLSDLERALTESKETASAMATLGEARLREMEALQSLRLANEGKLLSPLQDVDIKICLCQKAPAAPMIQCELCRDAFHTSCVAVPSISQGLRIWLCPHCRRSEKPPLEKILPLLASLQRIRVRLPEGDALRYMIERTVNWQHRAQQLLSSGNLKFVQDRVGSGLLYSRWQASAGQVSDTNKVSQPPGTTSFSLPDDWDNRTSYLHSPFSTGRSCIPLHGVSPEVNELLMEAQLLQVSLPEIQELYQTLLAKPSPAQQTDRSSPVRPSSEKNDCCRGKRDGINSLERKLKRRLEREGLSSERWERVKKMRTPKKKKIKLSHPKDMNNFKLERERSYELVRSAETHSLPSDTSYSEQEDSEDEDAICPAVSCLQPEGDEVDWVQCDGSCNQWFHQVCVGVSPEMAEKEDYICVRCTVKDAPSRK
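KDM5BΔAP (200 nM final) in 50 mM HEPES pH 7.5, 0.01% Tween-20 was preincubated 10 min at RT with compound over a concentration range. Substrate mix (H3K4me3 12.5 µM, α-KG 25 µM, Fe²⁺, ascorbate, NAD⁺, FDH) was added, and NADH fluorescence change over 30 min gave dose-response curves.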
Hits are given with their value; i = inactive; ! = a repeat was not active. The sample as a whole holds a higher share of hits than the screen did.

SMILES	KDM5B inhibitor
c1ccc(N2CCN(c3cc4c(cn3)CN(Cc3ccncc3)CCN4)CC2)nc1	i
Cc1cc(CN(C)c2ccc(-c3nc(-c4ccccc4F)no3)cn2)on1	32µM
C/C(=N\O)c1cccs1	i
COc1cc(OC)cc(-c2nnc(SCc3nc4ccccc4o3)o2)c1	i
COc1ccc(Nc2ncncc2-c2nc(-c3ccccc3)no2)cc1F	i
Cc1nn2c(c1-c1ccccc1OCc1ccccc1)N(C(=O)C1CCOCC1)CCC2	i
COc1ccc(OC)c([S+](=O)([O-])c2nnn3c2nc(NCCCOC(C)C)c2ccccc23)c1	89µM
c1ccc(-c2noc(-c3cncnc3NCc3ccc4c(c3)OCO4)n2)cc1	13µM
COc1cc(F)ccc1-c1cc(C(=O)NCc2cccnc2)c2c(c1)N(C)CCO2	28µM
Cc1ccc(COC(=O)c2ccc(Cl)c(S(=O)(=O)N3CCOCC3)c2)cc1	i
Cc1ccc(S(=O)(=O)c2nnn3c2nc(NCc2cccs2)c2sccc23)cc1C	i
CCCCn1c(-n2nc(C)c(C)c2C)nc2c1c(=O)n(CC(N)=O)c(=O)n2C	i
CCc1ccc(NC(=O)Cn2c(C)cc3nc4n(c(=O)c32)CCCCC4)cc1	i
CC(=O)c1ccc(NC(=O)CSc2nnc3ccc(-c4ccc(Cl)cc4)nn23)cc1	i
COCCN1C(=O)CO[C@H]2CN(c3ncccn3)C[C@H]21	35µM
O=C(NCC1CCN(C2CCCC2)C1)Nc1ccc(Br)cc1F (configuration not stated)	i
CCc1[nH]c2c(CNC(=O)c3n[nH]c4c3CCC4)cc(C)cc2c1C	i
Cc1ccc(NC(=O)CSc2ncc3c(n2)-c2ccccc2N(Cc2cccc(F)c2)S3(=O)=O)cc1F	i
CCNC(=O)Cn1nc(C2CC2)c2c(C(=O)OC)cc(C3CC3)nc21	i
COCCNC(=O)N1CCc2nc(N(C)C)[nH]c(=O)c2CC1	i
Cc1cccc(OCCc2noc(C3CN(C(=O)C(C)C)C3)n2)c1	i
COCC(=O)N1CCC2(CC1)Cc1ccccc1NC2=O	i
Cc1ccc(-c2cnc(CCC(=O)N(C)CC(=O)Nc3ccccc3Br)o2)cc1C	i
Cc1ccc(CNC(=O)c2noc(-c3ccc4c(c3)OCO4)n2)cc1	35µM
COCCNC(=O)CN1CCN(C(C(=O)O)c2c(C)[nH]c3ccccc23)CC1 (configuration not stated)	i
SMILES	KDM5B inhibitor
CC1(C)C(=O)N(Cc2ccc(O)cc2)[C@H]2CN(CCCc3ccccc3)C[C@H]2[S+]1(=O)[O-]	i
CC(C)n1cc2cc(C(=O)NCc3cnccn3)sc2c1	16µM
COc1ccc(S(=O)(=O)NCc2nc3nc(C)cc(C)n3n2)cc1	i
Cc1ccc(-c2ccc3nnc(CNC(=O)c4ccccc4)n3n2)cc1C	28µM
O=C(c1nc(-c2cccc(C(F)(F)F)c2)c2ccccn12)N1CCN(c2ncccn2)CC1	25µM
COc1ccc(-c2ccc3ncc(Nc4ccccc4OC)n3n2)cn1	i
CC(=O)Nc1cccc(C(=O)N2CCC(c3n[nH]c(=O)n3-c3ccc(C)cc3)CC2)c1	i
O=C(Nc1ccccc1Cl)C1Sc2nnc(-c3ccccc3)n2NC12CCCC2 (configuration not stated)	i
COc1ncccc1-c1cc(-c2cccnc2)c2cncn2c1	35µM
CCc1nnc(NC(=O)C2CC(c3ccccc3)=NO2)s1 (configuration not stated)	i
CC(=O)NCC(=O)N1c2ccccc2CC1c1nc(C(C)C)no1 (configuration not stated)	i
COc1ccc(C(=O)Nc2oc3ccccc3c(=O)c2-c2cccc(Cl)c2)cc1OC	i
COc1ccc2nc([C@H]3CCN(C(C)C)C3)[nH]c2c1	32µM
O=S(=O)(Cc1cccc(F)c1)Cc1nc2ccccc2s1	i
CC(=O)N1CCN(C(=O)CCc2ccnc(N3CCOCC3)c2)CC1	28µM
CSc1cccc(-n2ccnc2-c2cc3n(n2)CCCNC3)c1	i
Cc1ccc(OCC(=O)N2CCCC(c3nn(C)c(=O)n3C(C)C)C2)cc1 (configuration not stated)	i
CCC(CC)C(=O)n1ccn(S(=O)(=O)c2ccc(C)cc2)c1=O	i
FC(F)(F)c1cccc(Nc2cnc3ccc(N4CCOCC4)nn23)c1	35µM
C(=N\Nc1nccc(-c2cccnc2)n1)/c1ccccc1	i
CCOC(=O)c1oc2cc(OC(=O)c3ccco3)ccc2c(=O)c1-c1ccc(OC)cc1	i
CC(Sc1nc(N)cc(N)n1)C(=O)c1ccccc1 (configuration not stated)	i
CC(=O)NC1(C)CCCN(Cc2cccc(Nc3ccncc3)c2)C1 (configuration not stated)	i
Cc1ccccc1-c1noc(-c2nnn3c2COC(c2ccc(F)cc2)C3)n1 (configuration not stated)	i
COc1ncccc1-c1cc(C(=O)N2CCCC(OC)C2)c2c(c1)ncn2C (configuration not stated)	i
SMILES	KDM5B inhibitor
CC(C)Cn1c(Cn2cccn2)nc2cc(NC(=O)COc3ccccc3)ccc21	i
O=S(=O)(Nc1nc2ccccc2nc1Nc1ccc2c(c1)OCO2)c1cc(Cl)ccc1Cl	i
COc1ccc(-c2nc(-c3nnn4c3COC(c3ccccc3Cl)C4)no2)cc1 (configuration not stated)	i
CC(C)NC(=O)Nc1cccc(-c2noc(-c3cccs3)n2)c1	i
Cc1ccc(NC(=O)c2nc3ccccc3nc2N2CCN(C)CC2)c(C)c1	i
Cc1nnc(SCc2nc3ccccc3o2)n1-c1ccccc1	i
O=C(c1ccc(F)cc1)N1CCN(c2cn[nH]c(=O)c2Cl)CC1	i
Cc1ccc(OCCN)cc1C	i
Cc1ccc(NC(=O)CCc2c(C)nn(-c3ccc(N4CCOCC4)nn3)c2C)c(C)c1	i
Cc1ccoc1C(=O)N1CC(F)(F)C[C@H]1c1nc(C2CC2)no1	i
COc1ccccc1CNC(=O)C1(CCO)CCN(c2ncccn2)C1 (configuration not stated)	20µM
Cc1ccc2nc(CCCO)[nH]c2c1	i
O=C(NCC1CC1)C1CCCN1S(=O)(=O)c1ccc(Br)s1 (configuration not stated)	i
COc1ccccc1C(=O)N1CCN2C(=O)N(Cc3cccnc3)C[C@H]2C1	i
CC(NC(=O)c1cccs1)C(=O)NCc1cccnc1 (configuration not stated)	i
Cc1noc(C)c1-c1cc2cc(CN(C)C)oc2c(Nc2cccc([S+](C)(=O)[O-])c2)n1	32µM
CC(C)c1noc(-c2ccn3c(CNC(=O)c4ccco4)nnc3c2)n1	28µM
CC(C)NC(=O)c1cc(Cl)ccc1I	i
COc1ccccc1CNC(=O)Cn1ccc2cc(Cl)ccc21	i
COc1ccc(C(=O)NNC(=O)CCC(=O)Nc2ccc(C)cc2C)cc1	i
CC(=O)Nc1ccc(Cl)c(C(=O)N2CCC3(CCCN(C)C3=O)C2)c1 (configuration not stated)	i
COc1cc(NC(=O)N2CCN(c3ccc(=O)n(-c4ccc(F)cc4)n3)CC2)cc(OC)c1OC	i
CCCC(=O)Nc1oc2c(C)cccc2c(=O)c1-c1ccc(OC)cc1	i
CN1CCOc2c(C(=O)NCc3cccnc3)cc(-c3ccc(CO)cc3)cc21	40µM
COc1ccc(C(=O)NCC2Cn3cccc3C(=O)N2C)cc1 (configuration not stated)	i
Cc1cn2nc(C(=O)NC3CCCC3)cc2c(N2CCCC2)n1	i
CC(C)NC(=O)N[C@H]1CCN2C(=O)c3cc(-c4ccccc4F)ccc3NC(=O)[C@H]12	i
O=S(=O)(CCN1CCC2(CC1)OCCO2)c1ccccc1	i
COc1cccc(C(=O)N2C[C@@H](COc3ccccc3)[C@H](C(N)=O)C2)c1	i
